Laboratory results taken from PubChem BioAssay AID1259343 (VanderVen Lab, College of Veterinary Medicine, Cornell …, 2017).
Out of some 6,200 compounds screened, about 2,900 (47%) were called active. So high a share suggests a set chosen from earlier hits. Some of the results follow. Unmarked numbers belong to inactive results. Rule as the data show it: active = inhibition above about 50%; inactive = the rest.

experiment: Mycobacterium tuberculosis growth inhibition, primary screen (AID 1259343); conditions: inhibition: at 10 µM, stronger effect = higher value; outcome: 10 uM

Structure (SMILES)	inhibition
Cc1cc(=O)[nH]c(-n2nc(C3CC3)cc2NC(=O)COc2ccc(Cl)cc2)n1	100% (active)
O=C(NCCC(=O)N1CCCC1)c1ccc(-c2ccc(Cl)cc2)o1	86.7% (active)
CCCCCCCC(C)=NNc1nc2ccccc2s1	inactive
N#Cc1cccc(CSc2nnc(-c3cccc(Br)c3)o2)c1	5.74%
O=C(O)CCN(CCc1ccccc1)c1nc(-c2ccc(Cl)cc2)nc2ccccc12	24.8%
Cn1nc(CC(=O)NC2CCC3CCCCC3C2)c2ccccc2c1=O (stereo not given)	14.5%
Cn1c(=O)c2c(S(C)=O)snc2n(C)c1=O (stereo not given)	100% (active)
CC(C)=CCCC(C)(O)c1cc(C(N)=O)no1 (stereo not given)	32.2%
Oc1c(Cl)cc(Cl)cc1C=NNc1nc2ccccc2s1	101% (active)
O=C(NCC1Cc2ccccc2O1)c1ccc(Cl)s1 (stereo not given)	53.1% (active)
Cc1cc(C)cc(NC(=O)CSc2nccn(-c3cccc(F)c3)c2=O)c1	66.8% (active)
CCCc1cc(=O)[nH]c(-n2nc(C)cc2NC(=O)C2CC2)n1	101% (active)
O=C(Nc1cc(F)c(N2CCCC2)c(F)c1)C1CC1c1cccnc1 (stereo not given)	32.7%
CNc1cc(C(=O)NS(=O)(=O)c2ccccc2)cc(Cl)n1	55.1% (active)
COc1ccc(-n2nc([N+](=O)[O-])c(=NCCC3=CCCCC3)n2O)cc1	95.6% (active)
CCSc1nnc(-c2ccc(Cl)cc2Cl)o1	100% (active)
CCCOC1CCCN(Cc2nc(-c3cccc(Cl)c3)no2)C1 (stereo not given)	68.8% (active)
O=C(CCOc1ccccc1)NC12CC3CC(CC(C3)C1)C2	87.8% (active)
COCC(=O)Nc1ccc(Oc2cccc(C)c2)cc1	76.6% (active)
O=C(c1cccc(OC(F)F)c1)N1CCN(Cc2ccc(-c3noc(-c4ccco4)n3)cc2)CC1	91.3% (active)
O=C(Nc1cccc(-c2cccc(Cl)c2)c1)C1CCN(C2CCOCC2)CC1	88.7% (active)
CC1CCC(C(C)C)C(OC(=O)COC(=O)c2ccc([N+](=O)[O-])o2)C1 (stereo not given)	10.8%
CNC(=O)c1ccc2n1CCN(C(=O)OCc1ccccc1)C2C (stereo not given)	16.2%
CCOC(=O)CNC(=O)CSc1ncnc2c1nnn2-c1ccc(OC)cc1	-7.53%
CC(CCc1ccccc1)NC(=O)c1cc(Cl)ccn1 (stereo not given)	43.1%

Structure (SMILES)	inhibition
Cc1[nH]c2ccccc2c1N=Nc1ccc(F)cc1	11.2%
Cc1ccc(CSc2ncnc3c2nnn3Cc2ccccc2)cc1	-28.1%
Fc1ccccc1CON=C1CCN(c2ncccn2)CC1	83.5% (active)
COc1ccc(F)cc1C(=O)C1CCCN(C(=O)Nc2ccc(SC)cc2)C1 (stereo not given)	2.1%
Fc1ccc(Oc2cc(N3CCc4ccccc4C3)ncn2)cc1F	34.6%
CC(=NNc1ccc(C(F)(F)F)cn1)c1ccc2c(c1)Nc1ccccc1S2	-55.5%
O=C(CC1C[C@@H]2CC[C@H]1C2)N1CCc2c(cnn2-c2ccccn2)C1 (stereo not given in full)	49.8%
CC(C)c1csc(C2CCN(C(=O)CCc3ccsc3)CC2)n1	83.6% (active)
CCC(=NNC(=O)c1ccc(F)cc1)c1cc(Cl)cc(Cl)c1O	53.1% (active)
Cc1ccc(Cn2nnc3c(SCc4cccnc4)ncnc32)cc1	58.1% (active)
Cc1ccsc1/C=C/c1cc(C(F)(F)F)[nH]c(=O)n1	36.8%
O=C1CCCCC1Sc1nnnn1-c1ccc(O)cc1 (stereo not given)	41%
CCOC(=O)C1CCCN(c2oc(-c3ccc(Cl)cc3)nc2C#N)C1 (stereo not given)	12.5%
O=C(CCc1nc(-c2ccncc2)no1)Nc1ccc(Oc2ccccc2)cc1	95.7% (active)
O=C(COc1ccccc1F)Nc1ccc2c(c1)OC(F)(F)O2	21.4%
O=C(Cc1cccc(Cl)c1)N1CCOC(COc2ccc(F)cc2)C1 (stereo not given)	11.7%
Cc1ccc(NC(=O)NC2CCC(C)CC2)cc1-n1cnnn1 (stereo not given)	-21.7%
Cc1[nH]ncc1CCCNC(=O)Nc1ccc(Cl)c(Cl)c1	-9.82%
COC(=O)C1=C(NC(=O)c2cccs2)CCS1	-17.8%
Cc1cnc(C(=O)NCCc2ccccc2C)cn1	94.4% (active)
Cn1ncc2c(N3CCN(CC(=O)Nc4ccc(Cl)cc4F)CC3)ncnc21	88.8% (active)
CC(C)CC(N)c1csc(Nc2ccc(C(F)(F)F)cn2)n1 (stereo not given)	91.8% (active)
NC(=O)c1csc(CNc2ccc(F)cc2)c1	68.7% (active)
Nc1ccc(-c2ccc(-c3nc(CCCc4ccccc4)no3)cn2)cn1	59.3% (active)
CCc1ccc(/C=C/c2nc3ccccc3[nH]c2=O)cc1	26.4%

Structure (SMILES)	inhibition
Oc1ccc2[nH]c(-c3ccccc3)nc2c1CN1CCCCC1	13.3%
O=C1CCCC(=NNC(=S)NC2CCCCC2)C1	55.2% (active)
O=S(=O)(NN=C1c2ccccc2-c2ccccc21)c1ccccc1	-15.8%
Cc1cc(/C=C/c2ccc3cc(N(C)C)ccc3[n+]2C)c(C)n1-c1ccccc1	48.1%
CSc1ccc(NC(=O)CN(C)Cc2ccc3c(c2)OCO3)cc1	72.3% (active)
[O-]/[N+](Cc1ccccc1)=N/OCc1ccccc1	83.2% (active)
O=C(CCN1CCCCC1c1cccnc1)Nc1nc2ccccc2s1 (stereo not given)	35.6%
Cc1ccc(C(C)CCN2CCC(C(=O)Nc3ccc(-n4cccn4)cc3)CC2)o1 (stereo not given)	81.8% (active)
CS(=O)(=O)c1nc(-c2ccc(F)cc2)cc(C(F)(F)F)n1	101% (active)
O=S(=O)(Nc1c(F)cccc1Br)c1cc(Cl)cc(Cl)c1	87.1% (active)
Nc1[nH]c(N=Nc2nc3c(s2)CCCC3)c2ccccc12	-27.1%
O=C(O)c1cc(O)c2c(c1)C(=O)c1cc(O)cc(O)c1C2=O	91.8% (active)
COc1ccc(COc2ccccc2NC(C)=O)cc1Br	36.3%
COc1ccc(Cc2[nH]n3c(=O)cc(C)nc3c2-c2ccccc2)cc1	37.9%
Nc1ccc2c(c1)Cc1ccccc1-2	0.14%
CN(N=Cc1sc2ccccc2c1O)c1ccccc1	-9.99%
N#Cc1ccc(OS(=O)(=O)c2cccc(F)c2)cc1	92.1% (active)
Cc1cc(C(=O)O)c(C)n1C	-7.58%
Cc1cccc(Nc2nnc(-c3ccncc3)o2)c1	-7.46%
O=C(c1ccc2oc(CCCc3ccccc3)nc2c1)N1CCCCO1	50.9% (active)
CC(C)Oc1ncccc1CNC(=O)N1CCc2ccccc21	28.7%
Cc1ccc(NC(=O)C2CC(=O)N(C3CC3)C2)cc1C(F)(F)F (stereo not given)	63.6% (active)
CC(C)(C)CC(C)(C)NC(=O)c1ccc(C#N)cc1	-11.6%
COc1cccc(CN2N=NC3C(=O)N(c4ccc(OC)c(Cl)c4)C(=O)C32)c1 (stereo not given)	102% (active)
CCOc1ccc(OCCOc2ccccc2)cc1	92.8% (active)

Structure (SMILES)	inhibition
CSCCC(=O)N1CCC(C(=O)Nc2ccc(Oc3ccccc3F)cc2)CC1	76.3% (active)
Cc1nn2c(NCCN3CCOCC3)cc(-c3ccccc3)nc2c1-c1ccccc1	48.5%
N=C1C2=C3Sc4ccccc4N3CCCC2=NN1c1ccc(Cl)cc1	13.7%
CSCCC(=O)N1CCC(C(=O)Nc2cccc(-c3cccc(Cl)c3)c2)CC1	88% (active)
C#CCN(CC=C)Cc1nc(-c2ccc(OCC)cc2)oc1C	-15.4%
Cc1cc(NC(=O)c2cc3ccccc3o2)n(-c2nc(C)c(C)c(=O)[nH]2)n1	-29.9%
Cn1c(-c2cccc(C(F)(F)F)c2)cc2c(Nc3ccncc3)nccc21	97.1% (active)
COCC(C)NC(=O)CCc1nnc(CCC2CCCCC2)o1 (stereo not given)	inactive
CN(Cc1nc(-c2cccc(Cl)c2)no1)C1CCCCC1	74.3% (active)
O=C(Cn1nc(-c2ccc(F)cc2)oc1=O)N1CCSc2ccccc21	80.5% (active)
CC(NC(=O)CN(C)CC(=O)Nc1ccc(Cl)c(Cl)c1)c1ccco1 (stereo not given)	86.6% (active)
CCSc1nnc2c(n1)OC(c1ccc(OCc3ccccc3)cc1)Nc1ccccc1-2 (stereo not given)	83% (active)
C=CCNc1nnc(Sc2ncccc2[N+](=O)[O-])s1	98.3% (active)
COc1ccc(-c2cc(C(=O)O)n3nc(-c4ccc(Cl)cc4)cc3n2)cc1	41.5%
CCOC(=O)C1CCCN(C(=O)c2cc(-c3cccc(OC)c3)nc3cc(-c4ccccc4)nn23)C1 (stereo not given)	1.82%
COc1cc(-c2cccc(O)c2)ncn1	93.2% (active)
O=C(NCc1ccccc1)c1coc(Br)c1	41.6%
COCCCn1c(-c2ccccc2)nc2oc3cc(OC)ccc3c(=O)c2c1=O	-18.5%
Cc1ccccc1C(C)NS(=O)(=O)c1ccc(Cl)cc1 (stereo not given)	17.3%
COc1ccc(OCc2cc(C(=O)N3CCCCCC3)no2)c(Cl)c1	42%
O=C(O)c1cn(Cc2ccc(F)cc2)nc1OCc1ccc(F)cc1	47.5%
CCCCCCC1C(C#N)=C(N)SC(N)=C1C#N	24.4%
CN(Cc1ccc(Br)cc1)C(=O)Nc1ccc(F)c(F)c1F	44.5%
O=C(Cc1cc(-c2ccc(F)cc2F)on1)NCCCc1ccccc1	54% (active)
O=C(Cc1cnn(-c2ccccc2)c1)NCC1CCCCC1	45%
